Results: PubChem BioAssay
Values joined by “and” are separate entries in the source; they are usually repeats but may differ in a detail not shown here. Equal values may be shown once. Some compounds were tested as several samples or in several runs, with calls that do not always agree. Active and inactive are the calls of the source.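 Rule for the calls, unless noted: active = inhibition at or above 50% relative to wild type and mutant plate controls; inactive = inhibition below 50%.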

Legend:
[1] = inhibitors of mutant huntingtin aggregation, primary screen, imaging, exon1htt(103Q)mCFP cells, high-content imaging (AID 483;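 active = visual image review flags a hit and inhibition of aggregation exceeds 20%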;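 note: compound exposure lasted 3 days before fixation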;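 for nuclei count: percent of the per-plate median nuclei count of sample wells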); conditions: exon1htt(103Q)mCFP cell line, aggregate imaging, at 2 µM; inhibition of aggregation: stronger effect = higher value; nuclei count: measured here: cell count, toxicity
[2] = biological target: Voltage-gated potassium channel subunit beta-2 (Rattus norvegicus) (UniProt P62483); experiment: KvBeta enzyme negative modulators, primary screen, biochemical, NADPH fluorescence (AID 622;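 active = fluorescence slope higher than the sample average by over 3 SD, cut at about -0.22 in these data, passing the limit was not always enough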;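 note: slope of raw intensity against log time taken from 70 to 1610 s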); conditions: recombinant KvBeta, 4-cyanobenzaldehyde reduction, at 10 µM, stronger effect = higher value
Sequence of Voltage-gated potassium channel subunit beta-2 (Rattus norvegicus) (P62483 whole entry, looked up): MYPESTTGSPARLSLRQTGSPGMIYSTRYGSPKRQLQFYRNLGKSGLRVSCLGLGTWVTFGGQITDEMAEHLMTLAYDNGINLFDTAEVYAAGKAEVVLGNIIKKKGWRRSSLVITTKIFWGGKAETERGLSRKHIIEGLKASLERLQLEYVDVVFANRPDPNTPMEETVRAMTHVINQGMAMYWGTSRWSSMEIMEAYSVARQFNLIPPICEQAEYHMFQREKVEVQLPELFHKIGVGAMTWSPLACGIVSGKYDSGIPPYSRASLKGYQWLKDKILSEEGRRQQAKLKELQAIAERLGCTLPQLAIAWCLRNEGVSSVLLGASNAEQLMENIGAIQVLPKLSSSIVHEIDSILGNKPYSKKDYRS

[3] = biological target: Voltage-gated potassium channel subunit beta-2 (Rattus norvegicus) (UniProt P62483); experiment: KvBeta positive modulators, primary screen, biochemical, NADPH fluorescence (AID 623;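 active = NADPH fluorescence slope more negative than the mean of all samples by about 3 SD, 99.7% confidence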;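 note: fluorescence intensity change per second fitted from 20 to 320 s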); conditions: Recombinant KvBeta, NADPH fluorescence decrease slope, 10 min; at 10 µM; stronger effect = lower value
[4] = inhibitors of larval lipid processing in zebrafish, primary screen, whole organism, PED6 fluorescence, gall bladder and intestine (AID 686;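 active = a full or partial loss of lipid-probe fluorescence in the fish gall bladder, intestine or both, judged by eye; inactive = no fluorescence loss, or compound toxic to the fish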;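 note: larvae 5 to 7 days old with five fish per well; signal comes from phospholipase A2 cleavage of quenched PED6 carried via bile; overnight exposure to compound and PED6 before scoring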); conditions: Zebrafish larvae PED6 lipid processing, fluorescence scoring; screened at 20 µM (by protocol)
[5] = inhibitors of Chlamydomonas gravitaxis, primary screen, whole organism, Chlamydomonas reinhardtii, WT vs cilia-less mutant, absorbance, 96-well (AID 463189); conditions: OD600 absorbance, 2 days, at 10 µM, stronger effect = higher value;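 note: 0% = wild type cc124 cells in DMSO and 100% = ciliumless bld1 mutant cells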
[6] = inhibitors of E-selectin induction by TNFa, primary screen, imaging, HUVEC, immunofluorescence, MLSMR starter and 10KST1 sets (AID 487;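 active = visually confirmed hit in the image check and inhibition above 20%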;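 for inhibition: signal is fraction of cell area covered by stained E-selectin grains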;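 for nuclei count: 100% = median nuclei count of all wells on the same plate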); conditions: HUVEC TNFalpha-induced E-selectin immunofluorescence imaging, at 2 µM; inhibition: stronger effect = higher value; nuclei count: measured here: cell number, toxicity
[7] = DUSP6 inhibitors restoring Erk phosphorylation by chemical complementation, primary imaging in DUSP6-transfected HeLa (AID 609;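 active = compounds giving at least 50% inhibition in the cell-based MKP-3 phosphatase rescue imaging test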;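 for inhibition: phospho-Erk level distribution per well compared with pooled transfected vehicle control wells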); conditions: HeLa MKP-3 transfected, phospho-Erk imaging KS statistic, at 10 µM, cells stimulated with TPA for 15 min
[8] = biological target: Dual specificity protein phosphatase 6 (Homo sapiens) (UniProt Q16828); experiment: as above; conditions: HeLa MKP-3 transfected, phospho-Erk imaging KS statistic; at 10 µM; stronger effect = higher value; cells stimulated with TPA for 15 min
Sequence of Dual specificity protein phosphatase 6 (Homo sapiens) (Q16828 whole entry, looked up): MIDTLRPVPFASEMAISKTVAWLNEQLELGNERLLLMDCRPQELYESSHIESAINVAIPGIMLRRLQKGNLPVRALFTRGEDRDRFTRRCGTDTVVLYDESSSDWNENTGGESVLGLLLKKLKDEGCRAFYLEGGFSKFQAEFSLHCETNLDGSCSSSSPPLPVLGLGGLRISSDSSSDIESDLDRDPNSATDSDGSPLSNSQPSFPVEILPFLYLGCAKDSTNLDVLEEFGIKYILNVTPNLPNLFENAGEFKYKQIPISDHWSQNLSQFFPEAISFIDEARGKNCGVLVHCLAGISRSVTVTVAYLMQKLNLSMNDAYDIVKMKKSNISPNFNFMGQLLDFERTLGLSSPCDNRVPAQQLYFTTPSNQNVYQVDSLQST

[9] = biological target: Alpha-2C adrenergic receptor (Homo sapiens) (UniProt P18825); experiment: modulators of alpha2C/GIRK thallium flux, primary screen, cell-based, HEK293 alpha2C/GIRK1/2 (AID 624;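 active = fluorescence slope after compound addition differing from the mean of all screened samples at 99.7% confidence, in either direction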;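 note: slope of fluorescence ratio to pre-addition baseline per second over 15 to 24 s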); conditions: thallium flux BTC fluorescence, at 10 µM, actives lie on both sides
Sequence of Alpha-2C adrenergic receptor (Homo sapiens) (P18825 whole entry, looked up): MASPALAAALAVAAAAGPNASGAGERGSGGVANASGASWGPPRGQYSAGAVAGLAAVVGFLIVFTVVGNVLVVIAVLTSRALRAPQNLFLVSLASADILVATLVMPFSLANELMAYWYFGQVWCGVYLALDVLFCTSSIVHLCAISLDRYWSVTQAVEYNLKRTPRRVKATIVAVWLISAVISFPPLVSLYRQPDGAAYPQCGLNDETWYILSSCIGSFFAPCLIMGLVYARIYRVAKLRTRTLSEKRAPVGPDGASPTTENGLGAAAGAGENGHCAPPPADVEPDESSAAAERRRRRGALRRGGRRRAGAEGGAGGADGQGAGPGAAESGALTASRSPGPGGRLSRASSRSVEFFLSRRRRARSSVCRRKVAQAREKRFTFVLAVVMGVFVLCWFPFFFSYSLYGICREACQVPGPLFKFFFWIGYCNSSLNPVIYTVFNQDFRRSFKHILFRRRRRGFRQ

[10] = inhibitors of Sendai virus-induced IRF3 signaling, primary screen, TLR/RLR signaling modifier project, cell-based, Sendai virus stimulus, luciferase, 10K MLSCN set (AID 602276;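 active = inhibition at or above 50% at 10 µM; inactive = inhibition below 50%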;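 note: firefly luciferase from ISG56 promoter only with Renilla not read in this screen; 0% = Sendai virus plus DMSO and 100% = medium plus DMSO without virus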); conditions: HEK293 RL24 IRF3 luciferase reporter, at 10 µM, stronger effect = higher value
[11] = inhibitors of poly I:C-induced TLR3 signaling, primary screen, cell-based, poly I:C stimulus, luciferase, 10K MLSCN set (AID 602277;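 active = inhibition of the reporter signal at or above 50%; inactive = inhibition below 50%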); conditions: HEK293-TLR3 RL24 IRF3 luciferase reporter, at 10 µM, stronger effect = higher value
[12] = biological target: Muscarinic acetylcholine receptor M4 (Homo sapiens) (UniProt P08173); experiment: compounds altering M4/GIRK thallium flux, either direction, primary screen, M4 allosteric agonist project, cell-based, HEK293 M4/GIRK, BTC-AM (AID 625;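 active = fluorescence slope after compound addition differing from the mean of all tested samples at 99.7% confidence, mostly higher but some lower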;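 note: thallium influx through GIRK channels coupled to M4 in HEK293 cells with BTC-AM dye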); conditions: at 10 µM, actives lie on both sides
Sequence of Muscarinic acetylcholine receptor M4 (Homo sapiens) (P08173 whole entry, looked up): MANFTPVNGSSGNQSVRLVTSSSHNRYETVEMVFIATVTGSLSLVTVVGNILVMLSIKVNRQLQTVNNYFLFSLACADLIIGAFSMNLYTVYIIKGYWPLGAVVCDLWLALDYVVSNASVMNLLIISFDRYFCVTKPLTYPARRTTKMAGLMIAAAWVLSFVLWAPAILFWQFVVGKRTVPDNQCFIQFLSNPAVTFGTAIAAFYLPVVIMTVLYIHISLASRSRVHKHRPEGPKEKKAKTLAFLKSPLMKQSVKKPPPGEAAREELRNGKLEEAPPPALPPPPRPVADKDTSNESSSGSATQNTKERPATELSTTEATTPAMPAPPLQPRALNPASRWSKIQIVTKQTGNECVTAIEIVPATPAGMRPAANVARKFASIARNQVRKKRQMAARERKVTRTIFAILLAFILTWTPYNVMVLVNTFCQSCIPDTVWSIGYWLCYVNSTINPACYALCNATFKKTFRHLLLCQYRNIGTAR

[13] = measured here: cell density z-score
[14] = measured here: nuclear c-Myc green intensity z-score
[15] = measured here: nuclear pErk red intensity z-score, stronger effect = higher value

SMILES | inhibition of aggregation [1] | nuclei count [1] [%] | fluorescence slope [2] | NADPH fluorescence slope [3] | outcome [4] | inhibition [5] | inhibition [6] | nuclei count [6] [%] | z-score [7, 13] | z-score [7, 14] | z-score [7, 15] | inhibition [8] | slope [9] | inhibition [10] | inhibition [11] | fluorescence slope [12]
C1CNCCNCCCNCCNC1 | 19.7% (inactive) | 100 | -0.454 (inactive) | -6.6e-05 (inactive) | inactive | -15.9% (inactive) | – | – | – | – | – | – | – | – | – | –
Nc1nc2c(ncn2COCCO)c(=O)[nH]1 | – | – | -0.446 (inactive) | -8.2e-06 (inactive) | inactive | -9.79% (inactive) and -10% (inactive) | -45.2% (inactive) | 98.5 | -1.3 | 0.247 | -1.02 | 3.45% (inactive) | 0.00457 (inactive) | -1.97% (inactive) | 26.2% (inactive) | –
O=C(NCC1CCCCN1)c1cc(OCC(F)(F)F)ccc1OCC(F)(F)F (stereo not drawn) | – | – | -0.495 (inactive) | -5.3e-05 (inactive) | inactive | -10.1% (inactive) and -10.2% (inactive) | -29.3% (inactive) | 107 | 0.584 | 0.032 | 0.103 | 15.3% (inactive) | 0.00342 (inactive) | -8.5% (inactive) | 50.6% (active) | –
CCC1=Nc2ccccc2NC2=C1C(=O)CCC2 | – | – | -0.427 (inactive) | -3.7e-05 (inactive) | inactive | 23.6% (inactive) | -65.4% (inactive) | 87.8 | -1.25 | 0.203 | -0.00909 | 3.66% (inactive) | – | – | – | 0.00568 (inactive)
O=C(NCCO)C1(c2ccccc2)CCCC1 | – | – | -0.406 (inactive) | -8.2e-06 (inactive) | inactive | -4.89% (inactive) | -0.2% (inactive) | 87.4 | -1.49 | 2.28 | -1.5 | 20.8% (inactive) | – | – | – | 0.00732 (inactive)
CC1(C)CC(=O)C(C2=NC(C)(C)Cc3ccccc32)=C(O)C1 | – | – | -0.435 (inactive) | 3.9e-06 (inactive) | inactive | -9.43% (inactive) | -46.3% (inactive) | 99.8 | -0.0371 | 0.246 | -0.668 | 15.1% (inactive) | – | – | – | 0.00539 (inactive)
CC(C)c1nc2sc3c(c2c(=O)o1)CCCC3 | – | – | -0.376 (inactive) | -6.4e-05 (inactive) | inactive | 22.9% (inactive) | -11.8% (inactive) | 143 | -0.957 | 1.42 | 1.08 | 13.2% (inactive) | – | – | – | 0.00562 (inactive)
O=C(CCCN1CCC(O)(c2ccc(Cl)cc2)CC1)c1ccc(F)cc1 | – | – | -0.485 (inactive) | -4.2e-05 (inactive) | – | -2.31% (inactive) and 3.84% (inactive) | -112% (inactive) | 130 | 1.12 | -0.669 | -0.889 | 10.2% (inactive) | – | -13% (inactive) | -5.69% (inactive) | 0.00387 (inactive)
COc1cc2nc(N3CCN(C(=O)C4CCCO4)CC3)nc(N)c2cc1OC (stereo not drawn) | -7.9% (inactive) | 82 | – | – | inactive | 3.5% (inactive) and -0.975% (inactive) | -29.4% (inactive) | 105 | 1.01 | -0.263 | -0.73 | 16.8% (inactive) | – | 16.1% (inactive) | 30.2% (inactive) | –
Fc1ccc(C(c2ccc(F)cc2)N2CCN(C/C=C/c3ccccc3)CC2)cc1 | – | – | -0.463 (inactive) | -6.2e-05 (inactive) | inactive; toxic | -8.15% (inactive) and 80.3% (active) | -61.3% (inactive) | 124 | -0.381 | 1.96 | -1.06 | 23.4% (inactive) | 0.00453 (inactive) | 10.5% (inactive) | 42.4% (inactive) | –
COc1ccc(OC)c(N=C(C)C2=C(O)COC2=O)c1 | – | – | -0.404 (inactive) | 6.7e-06 (inactive) | inactive; toxic | -11.6% (inactive) | -20.1% (inactive) | 104 | -1.31 | 0.523 | 0.389 | -0.159% (inactive) | – | – | – | 0.00554 (inactive)
Cc1cc(N/C=C/C(=O)c2cccc3ccccc23)no1 | – | – | -0.396 (inactive) | -2.3e-06 (inactive) | inactive | -11.1% (inactive) | -51% (inactive) | 95.6 | -0.324 | 0.59 | -0.55 | 13.2% (inactive) | – | – | – | 0.00616 (inactive)
CC1(C)CC(=O)C=C(N=CC2=C(O)CC(C)(C)CC2=O)C1 | – | – | -0.363 (inactive) | -4.6e-05 (inactive) | inactive | 8.63% (inactive) | -39.1% (inactive) | 174 | -0.899 | 1.02 | 0.848 | 9.39% (inactive) | – | – | – | 0.00557 (inactive)
CCOC(=O)C(Oc1ccc(=O)[nH]n1)C(C)=O (stereo not drawn) | – | – | -0.398 (inactive) | -7.7e-06 (inactive) | inactive | -3.15% (inactive) | -70.7% (inactive) | 105 | -0.778 | 0.196 | -1.16 | 22.7% (inactive) | – | – | – | 0.00606 (inactive)
NC(=O)c1ccccc1OCCOCCOCCOc1ccccc1C(N)=O | – | – | -0.379 (inactive) | -3.2e-05 (inactive) | inactive | 21.6% (inactive) | -40% (inactive) | 141 | 0.988 | 0.573 | -0.494 | 3.66% (inactive) | – | – | – | 0.00555 (inactive)
